Consider 40 compounds from PubChem BioAssay (NCI).

SMILES strings stand for the structures. The panel holds about 83,000 compounds, 20% with a hit somewhere; the sample as a whole holds those more often.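 Assay: single dose, 48 h. Readout: percent growth (0 = no net growth; negative = cell death). Active: <10.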 Values without a mark were called inactive. Activity calls are given as the source filed them.

The test system of the experiment is HOP-62 NSCLC. Description: NCI-60 one-dose screen, 48 h (100 = growth as untreated, 0 = no growth, -100 = all killed). As to conditions: 10 µM unless noted.
For `CCCc1cc(NC)nc(S(=O)(=O)CC)n1`, the growth is 110%. For `Cc1ccc(Cl)cc1Nc1nc(C(F)(F)F)ccc1C(=O)N/N=C/c1cccnc1` the value was 29.4%. For `Cc1ccc(/C=C2\CN(C(=O)OC(C)(C)C)C/C(=C\c3ccc(C)cc3)C2=O)cc1` the value was 94.9%. The value for `O=C(Nc1cccc([N+](=O)[O-])c1)c1cc2ccccc2cc1O` was 0.534% (active); that for `NC(=O)c1c(NC(=O)c2ccccc2)sc2c1CCC(=O)C2` was 45.1%; that for `COc1cc(N2C(=O)[C@H](O)C2c2ccc(SC)cc2)cc(OC)c1OC` (stereo not given in full) was 21.6%.

`Cn1cc(-c2nc(-c3c[nH]c4ccncc34)cs2)c2ccccc21`: the growth was 60.4%. As for `OCCNCCCOc1ccc2ncnc(Nc3ccc(Oc4cccc(C(F)(F)F)c4)c(Cl)c3)c2c1`, the growth was 66.5%. For `O=S(=O)(NCCNc1cc(-c2c(-c3cccc(O)c3)nc3sccn23)ccn1)c1ccc(C(F)(F)F)cc1` the value was 71.8%; for `CCOC(=O)c1nc(Nc2ccc(NC(=O)Nc3ccc(F)cc3)cc2)c2ccccc2n1`, 97.6%; for `CCN1C(=O)N(CC)C2C1NN=c1s/c(=C\c3cccc([N+](=O)[O-])c3)c(=O)n12` (stereo not given), 40%.

Consider `C#Cc1cccc(Nc2ncnc3ccc(-c4cnc(N)nc4)cc23)c1`, for which the growth is 28.4%. For `CCN(CC)CCSc1nc(-c2ccccc2)c(C#N)c(=O)[nH]1` the value was 55%; for `CN1C(=O)/C(=C/c2cn(-c3ccccc3)nc2-c2ccccc2)SC1=S`, 97.9%. For `O=C1Nc2ccccc2/C1=C\c1nc(-c2ccccc2)n2ccccc12` the value was 92.9%; for `COc1ccc(NC(=O)c2sc3nc(C)c(C(=O)/C=C/c4cccc(OC)c4)cc3c2N)cc1`, 61.8%. Take `Nc1nc2c([nH]1)c1[nH]c3ccccc3c1c1[nH]c3ccccc3c21`: the growth was 67.8%. For `Cc1ccc(-c2nc3nc(-c4ccc(F)cc4)nc(N4CCNCC4)c3o2)cc1` the value was 77.6%. The value for `COc1ccc(OC)c(C(=O)/C=C/c2cc3c(c(OC)c2OC)OCO3)c1` was 101%; that for `CN1C(=O)/C(=C/c2ccc(C(=O)Nc3ncc(Cc4ccc(Cl)cc4)s3)cc2)SC1=S` was 49.7%. Consider `O=C(OCc1ccc2c(Cl)cc(Cl)c(O)c2n1)n1cncn1`, for which the growth is 27.5%.

With `C[C@]12C=CC(=O)C=C1CCC1C2[C@@H](O)C[C@@]2(C)C1CC[C@]2(O)C(=O)COC(=O)CCC(=O)O` (stereo not given in full), the growth was 121%. The value for `COc1ccc2c(c1)c(-c1noc(C(=O)c3cn(C)c4ccc(Br)cc34)n1)cn2C` was 93.9%; that for `COc1ccc(/C=N/C2=C(C#N)C(c3cccc(Cl)c3)c3c(ccc4ccccc34)O2)cc1` (stereo not given) was 49.5%. The value for `Cc1ccccc1Cn1cnc2ccc(-c3cc(NC(=O)c4ccc(NC5CCN(C)CC5)cc4)n[nH]3)cc21` was 72.3%.

`O=C1CC(N2C(=O)/C(=C/C(Cl)=C\c3ccc([N+](=O)[O-])cc3)SC2=S)C(=O)N1c1ccc(Cl)cc1` (stereo not given): the growth was 50.4%. Regarding `CCN(CC)CCOc1ccc(-c2c(-c3ccccc3)c(=O)oc3ccccc23)cc1`, the growth was 95.5%. For `CCNC(=O)c1[nH]cc(-c2ccccc2)c1-c1cc(OC)c2c(c1OC)OCO2` the value was 91.8%; for `Cc1cc(=O)[nH]c2c(C#N)cnn12`, 105%. The value for `COCCn1c(-c2csc(-c3cn(C)c4ccc(OC)cc34)n2)cc2cccnc21` was 60.9%; that for `COC(=O)[C@]1(C)CCC[C@]2(C)[C@H]3C[C@H]4C(C(C)C)=C[C@]3(CC[C@H]21)[C@H]1[C@@H]4[C@@H](OCCC#N)CC[C@@H]1OCCC#N` was 75.3%.

For the compound `O=C(NCCCCNC(=O)OCc1ccc2c(Cl)cc(Cl)c(O)c2n1)OCc1ccc2c(Cl)cc(Cl)c(O)c2n1`, the growth was 9.48% (active). The value for `COC(=O)c1c2c(c(C)[n+]([O-])c1C)C(=O)C=C(NCc1ccc(Br)cc1)C2=O` was -77.2% (active); that for `CCCCCCNC(=O)Oc1ccc(/C(=C(/C)Cc2ccc(OC)cc2)c2ccc(OCCCN(C)C)cc2)cc1` was 76%; that for `CCCCCCC1(C)NCCO1` (stereo not given) was 105%. The value for `CC[C@]12C=CCN3CC[C@@]4(c5cc(NC(=O)CCC(=O)OCc6cn(Cc7ccc(F)cc7)nn6)c(OC)cc5N(C)[C@H]4[C@@](O)(C(=O)OC)[C@@H]1OC(C)=O)[C@@H]32` was 100%; that for `Oc1c(Cl)cc(Cl)c2ccc(Cn3cc(-c4cc(C(F)(F)F)cc(C(F)(F)F)c4)nn3)nc12` was 101%; that for `O=C1C(Cl)=C(Oc2ccccc2)C(=O)c2ccccc21` was 86%. Turning to `COc1ccccc1Nc1nc2c(s1)C1=CC[C@H]3[C@@H]4CC[C@H]([C@H](C)CCCC(C)C)[C@@]4(C)CC[C@@H]3[C@@]1(C)CC2`, the growth was 95.9%. For `N#Cc1cccc(-c2c(-c3ccc4ccccc4c3)oc3ccccc3c2=O)c1` the value was 41.5%.
